# Assay results published in the supplement of paper PMC10981050.
# Values joined by “and” are separate entries in the source; they are usually repeats but may differ in a detail not shown here. Equal values may be shown once. Where a name gives a salt, the structure may show the parent alone.
# Legend:
# Assay in all cases: cell viability relative to vehicle control; higher = less cytotoxic
# Conditions in all cases: 10 µM
# K562 = tested on: K562
# Summary of the method: (§1)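 CRISPR-edited mutant clones and isogenic wild-type clones from four leukaemia lines were screened against Selleck bioactive, kinase and epigenetic probe libraries, with identity-inconsistent compounds excluded. Each compound was acoustically dispensed at a single 10 µM dose into 384-well plates holding 2000 cells in 50 µL medium per well. After 48 h the supernatant was removed and CellTiter-Glo luminescence was read. Viability was expressed as percent of the on-plate vehicle control and analysed in Genedata Screener.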
# MARIMO = tested on: MARIMO
# Summary of the method: as §1
# MOLM14 = tested on: MOLM14
# Summary of the method: as §1
# OCI-AML2 = tested on: OCI-AML2
# Summary of the method: as §1
Compound,cell viability (K562; SRSF2 genotype: SRSF2 P95H/wt),cell viability (K562; SRSF2 genotype: SRSF2 wt/wt) [%],cell viability (MARIMO; SRSF2 genotype: SRSF2 P95H/wt) [%],cell viability (MARIMO; SRSF2 genotype: SRSF2 wt/wt) [%],cell viability (MOLM14; SRSF2 genotype: SRSF2 P95H/wt) [%],cell viability (MOLM14; SRSF2 genotype: SRSF2 wt/wt) [%],cell viability (OCI-AML2; SRSF2 genotype: P95H/wt) [%],cell viability (OCI-AML2; SRSF2 genotype: wt/wt) [%]
C[C@H](Cc1cc2c(c(C(N)=O)c1)N(CCCO)CC2)NCCOc1ccccc1OCC(F)(F)F [Silodosin],81.7% and 88.2%,87.5,86.2,85.6,87.2,89.5,74.7,80
C[C@@H](N)c1ccc(C(=O)Nc2ccnc3[nH]ccc23)cc1,90.4% and 107%,105,65.8,78,31.2,41.1,19.1,32.1
O=c1c2ccccc2nc(C=Cc2cccnc2)n1Cc1ccccc1,86.8% and 86.9%,79.8,74.3,90.1,78.5,82.6,78.4,75.9
O=C(Nc1ccccc1)c1cc([N+](=O)[O-])ccc1Cl,91.7% and 96.2%,81.4,86.8,90.8,89.3,101,90.1,91.8
Cc1cc(=O)oc2c(C=O)c(O)ccc12,110% and 118%,112,99,97.4,94.8,109,92.5,98.3
CC(C)(OCc1nn(Cc2ccccc2)c2ccccc12)C(=O)O [Bindarit],102% and 106%,112,108,103,101,106,118,107
COC[C@H]1C[C@@H](c2nc(-c3ccc4c(c3)COc3cc5c(ccc6nc([C@@H]7CC[C@H](C)N7C(=O)[C@@H](NC(=O)OC)C(C)C)[nH]c65)cc3-4)c[nH]2)N(C(=O)[C@H](NC(=O)OC)c2ccccc2)C1 [Velpatasvir],95.6% and 98.5%,87.6,88.2,91.6,90.1,93.5,98,93.6
CC(=N)NCc1cccc(CN)c1,103% and 97.3%,91.8,96.3,100,95.6,97.8,95.4,101
CCOc1cc2ncc(C#N)c(Nc3ccc(OCc4ccccn4)c(Cl)c3)c2cc1NC(=O)/C=C/CN(C)C [Neratinib (HKI-272)],68.5% and 66.3%,62.6,42.1,41.8,54.1,53.4,13.3,36.9
O=C(Nc1c(Cl)cncc1Cl)c1ccc(OC(F)F)c(OCC2CC2)c1 [Roflumilast (Daxas)],96.8% and 106%,105,116,114,105,109,103,96
CC[C@H]1OC(=O)[C@@](C)(F)C(=O)[C@H](C)[C@@H](O[C@@H]2O[C@H](C)C[C@H](N(C)C)[C@H]2O)[C@](C)(OC)C[C@@H](C)C(=O)[C@H](C)[C@H]2N(CCCCn3cc(-c4cccc(N)c4)nn3)C(=O)O[C@]12C [Solithromycin],91% and 93.4%,91.2,107,101,89.4,94.9,94.1,93.5
OC[C@H]1O[C@@H](c2ccc(Cl)c(Cc3ccc(O[C@H]4CCOC4)cc3)c2)[C@H](O)[C@@H](O)[C@@H]1O,89.6% and 87.1%,94.4,89.4,102,94.3,93.8,93.1,105
CCCCCCCCCCCCCC(=S)NCCCC[C@H](NC(=O)OCc1ccccc1)C(=O)Nc1ccccc1 [Thiomyristoyl],82.1% and 77.7%,81.9,81.4,97.3,82,83.8,90.2,86.3
COc1nc(OCc2cccc(-c3ccccc3)c2C)ccc1CNCCNC(C)=O [BMS202 (PD-1/PD-L1 inhibitor 2)],10.8% and 26.5%,32.6,60.9,59,41.6,31.9,53.5,51.3
CN(C)CCNC(=O)c1cccn2c(=O)c3cc4ccccc4cc3nc12,32.5% and 33.8%,30.8,35,26.6,0.3,0.24,0.28,1.23
C#Cc1cccc(Nc2ncnc3cc(OCCOC)c(OCCOC)cc23)c1 [Erlotinib(OSI-744)],83.5% and 94.5%,84.8,75.9,84.8,79,84.6,77.9,84.4
C[C@@H]1O[C@@H]1P(=O)(O)O [fosfomycin tromethamine],108% and 107%,100,109,114,103,104,106,98.6
CCOc1nc2cccc(C(=O)OC(C)OC(=O)OC3CCCCC3)c2n1Cc1ccc(-c2ccccc2-c2nn[nH]n2)cc1 (centres undefined) [Candesartan cilexetil (Atacand)],95.6% and 97.9%,75.5,98.8,106,62.2,87.1,90,72.1
CC(C)S(=O)(=O)c1ccc2nccc(Nc3ccc4scnc4c3)c2c1,60.2% and 78.2%,63.7,101,108,75.2,78.2,83.2,88.5
Nc1nc(=O)n([C@@H]2CS[C@H](CO)O2)cc1F [Emtricitabine],106% and 105%,104,103,106,104,107,102,108
Cc1cc(O)c2c(c1)C(=O)c1cc(O)cc(O)c1C2=O [Emodin],85.5% and 86.8%,90.4,90.9,100,109,107,89.1,83.7
CCN(CC)CCOc1ccc(C(=C(Cl)c2ccccc2)c2ccccc2)cc1 [Clomifene citrate (Serophene)],37.2% and 36.3%,62.6,57.2,61.7,50.8,60.9,54.5,52.3

Compound,cell viability (K562; SRSF2 genotype: SRSF2 P95H/wt),cell viability (K562; SRSF2 genotype: SRSF2 wt/wt) [%],cell viability (MARIMO; SRSF2 genotype: SRSF2 P95H/wt) [%],cell viability (MARIMO; SRSF2 genotype: SRSF2 wt/wt) [%],cell viability (MOLM14; SRSF2 genotype: SRSF2 P95H/wt) [%],cell viability (MOLM14; SRSF2 genotype: SRSF2 wt/wt) [%],cell viability (OCI-AML2; SRSF2 genotype: P95H/wt) [%],cell viability (OCI-AML2; SRSF2 genotype: wt/wt) [%]
COc1ccc(C(=O)Nc2sc3c(c2C(N)=O)CCCC3)cc1OC,95.4% and 96.5%,91.5,93.8,91.9,79.8,93,85.2,81.4
CCN1CCCC1CNC(=O)c1cc(S(=O)(=O)CC)c(N)cc1OC (centres undefined) [Amisulpride],104% and 101%,105,102,107,109,108,109,110
COC(=O)CCSCc1ccc(-c2onc(C)c2NC(=O)OC(C)c2ccccc2Cl)cc1 (centres undefined),94.7% and 94%,94.3,87.3,97.7,90,94.7,82.3,100
C[N+]1(C)CCC(=C(c2ccccc2)c2ccccc2)CC1 [Diphemanil Methylsulfate],92.5% and 98%,96.6,101,106,99,98.6,99.8,101
N#Cc1cc(-c2n[nH]c(-c3ccncc3)n2)ccn1 [Topiroxostat],90.1% and 106%,94,104,111,104,103,98.8,100
CCOC(=O)c1ccc(NC(=O)O[C@H]2[C@H](OC(=O)Nc3ccc4c(c3)OCO4)[C@@H](OC(=O)Nc3ccc4c(c3)OCO4)[C@@H](OC)O[C@@H]2CO)cc1,89.5% and 99.2%,93.3,103,106,100,101,99.3,103
O=c1cc(CN2CCOCC2)occ1OCCCCCSc1ccnc2cc(C(F)(F)F)ccc12,59.9% and 65.2%,60.1,49.4,37.7,58.9,68.5,27.6,34.3
CC1OC(OC2C(OC3CCC4(C)C(CCC5(C)C4CC=C4C6CC(C)(C)CCC6(C(=O)OC6OC(COC7OC(CO)C(O)C(O)C7O)C(O)C(O)C6O)CCC45C)C3(C)CO)OCC(O)C2O)C(O)C(OC2OC(CO)C(O)C(O)C2O)C1O (centres undefined) [Macranthoidin A],99.3% and 97.9%,100,100,102,102,96.6,98,105
Cc1cc(OCc2nnc(SC3CCCC3)n2-c2cccnc2)ccc1-c1ccc(S(C)(=O)=O)cc1,0.65% and 0.74%,1.74,0.85,1.72,0.25,0.26,0.24,0.79
O=C(CCCN1CCC(O)(c2ccc(Cl)cc2)CC1)c1ccc(F)cc1 [Haloperidol (Haldol)],87.7% and 94.9%,94.5,73.9,85.3,84.8,91,84.2,91
C[S+]([O-])c1ccc(-c2nc(-c3ccc(F)cc3)c(-c3ccncc3)[nH]2)cc1 (centres undefined),96.3% and 94.8%,88.4,110,113,109,99.9,109,102
O=c1cc(-c2ccc(O)cc2)oc2cc(O)c(O)c(O)c12 [Scutellarein],92% and 86.2%,95,102,91.3,107,103,102,97
CN(C)C/C=C/C(=O)Nc1cc2c(Nc3ccc(F)c(Cl)c3)ncnc2cc1O[C@H]1CCOC1 [Afatinib (BIBW2992)],8.97% and 5.94%,6.24,1.96,1.37,0.03,0.04,0.06,0.13
COc1cc2c3cc1Oc1c(OC)c(OC)cc4c1[C@@H](Cc1ccc(O)c(c1)Oc1ccc(cc1)C[C@@H]3N(C)CC2)N(C)CC4 [Berbamine],62.8% and 49.4%,57.5,72.7,67.2,72.8,67.6,39.3,54.9
CC(=O)OCC(=O)[C@@]1(O)[C@H](C)C[C@H]2[C@@H]3CCC4=CC(=O)C=C[C@]4(C)[C@@]3(F)[C@@H](O)C[C@@]21C [Dexamethasone acetate],105% and 106%,106,105,104,103,95.5,106,109
O=C(Cn1cnnn1)N[C@@H]1C(=O)N2C(C(=O)O)=C(CSc3nncs3)CS[C@H]12 [Ceftezole sodium],108% and 99.1%,120,101,105,109,110,123,118
CC[C@@]1(O)C(=O)OCc2c1cc1n(c2=O)Cc2cc3c(CN(C)C)c(O)ccc3nc2-1 [Topotecan HCl],15% and 25%,12.9,5.05,3.35,0.55,0.35,3.3,8.46
CS(=O)(=O)c1ccc(-c2cnc(NCc3ccco3)n3cnnc23)cc1,99.9% and 93.9%,97.2,103,99.5,100,98.5,101,110
CCN(CC)CCOC(=O)c1ccc(N)cc1 [Procaine (Novocaine) HCl],98.7% and 100%,95.9,109,112,98.6,99.7,93.2,110
COc1ccc(-c2cc3c(C)nc(N)nc3n([C@H]3CC[C@H](OCCO)CC3)c2=O)cn1,40.2% and 40.4%,39.5,32.4,27.5,22.9,23.3,1.55,8.86
CC(C(=O)O)c1cccc(Oc2ccccc2)c1 (centres undefined) [Fenoprofen calcium hydrate],95.1% and 104%,99.4,103,101,95.1,102,106,103
